What all share (parameters): scale not given: direction of the effect not stated beside the values
For assay [1], the target named is Protein translocase subunit SecA (Escherichia coli (strain K12)) (UniProt P10408). Put plainly: Assay to Identify E. coli SecA ATPase Inhibitors. The class given is functional. Particulars: 30 µM.
Assay [2] has as its target T1, Ubiquitin-activating enzyme e1, putative (Leishmania donovani (strain BPK282A1)) (UniProt E9BSI1).
T1 sequence (whole entry): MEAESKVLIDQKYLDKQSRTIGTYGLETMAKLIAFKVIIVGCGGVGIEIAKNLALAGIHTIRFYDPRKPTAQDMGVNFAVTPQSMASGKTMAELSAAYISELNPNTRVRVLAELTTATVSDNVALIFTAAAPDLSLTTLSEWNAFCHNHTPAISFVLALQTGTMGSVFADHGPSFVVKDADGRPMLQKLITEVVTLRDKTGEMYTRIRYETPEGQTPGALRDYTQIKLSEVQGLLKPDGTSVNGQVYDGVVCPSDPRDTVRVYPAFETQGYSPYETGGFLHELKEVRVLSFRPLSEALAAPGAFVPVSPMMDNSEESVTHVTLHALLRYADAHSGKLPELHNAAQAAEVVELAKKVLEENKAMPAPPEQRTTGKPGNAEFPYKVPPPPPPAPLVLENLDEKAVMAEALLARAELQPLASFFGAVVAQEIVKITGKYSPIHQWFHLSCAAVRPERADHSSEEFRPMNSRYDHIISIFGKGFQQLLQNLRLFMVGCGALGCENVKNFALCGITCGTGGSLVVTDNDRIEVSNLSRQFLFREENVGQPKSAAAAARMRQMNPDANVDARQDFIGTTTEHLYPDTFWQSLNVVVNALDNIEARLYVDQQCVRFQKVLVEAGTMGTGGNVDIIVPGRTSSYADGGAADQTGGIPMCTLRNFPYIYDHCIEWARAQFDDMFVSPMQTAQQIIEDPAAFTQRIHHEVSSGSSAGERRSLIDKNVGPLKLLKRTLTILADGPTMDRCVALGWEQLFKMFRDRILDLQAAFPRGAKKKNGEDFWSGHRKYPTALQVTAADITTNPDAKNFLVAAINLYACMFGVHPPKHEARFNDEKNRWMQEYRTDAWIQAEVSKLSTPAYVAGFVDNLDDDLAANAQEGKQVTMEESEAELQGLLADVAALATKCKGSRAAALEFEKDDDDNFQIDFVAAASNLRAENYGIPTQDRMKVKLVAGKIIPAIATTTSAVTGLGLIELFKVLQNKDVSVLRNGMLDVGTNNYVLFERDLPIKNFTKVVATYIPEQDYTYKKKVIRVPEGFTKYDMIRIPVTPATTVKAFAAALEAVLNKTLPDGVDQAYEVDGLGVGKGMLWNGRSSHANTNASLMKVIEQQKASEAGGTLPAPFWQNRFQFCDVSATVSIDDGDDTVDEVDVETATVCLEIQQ
Put plainly: Leishmania donovani Ubiquitin Activating Enzyme (LdE1). The class given is functional. Particulars: 30 µM.

Assay [3] addresses AMP-activated protein kinase, AMPK (Homo sapiens) (UniProt P54646+O43741+P54619+Q9UGJ0+Q9Y478+Q13131+Q9UGI9). Kind of assay: AMP-dependent Kinase enzyme assay. An in vitro enzyme assay that detects ADP turnover that is directly proportional to AMPK activity. This uses naive AMPK that is activated during the assay with MK-8722. In kind it is functional. The note with it: 30 µM.

In assay [4] the target is Sialic acid-binding Ig-like lectin 9 (Homo sapiens) (UniProt Q9Y336). Put plainly: Hs-Siglec9 ALPHAscreen SOP 20170721. Particulars: 10 µM. In general terms: Bead proximity is the source of the signal in Alpha formats.
A further assay relates to Trypanosoma cruzi. Put plainly: Trypanosoma cruzi phosphomannomutase and mannose-1-phosphate guanylyltransferase assay. The class given is functional. Particulars: 10 µM.
Assay [5] addresses T2, Arginase-2, mitochondrial (Homo sapiens) (UniProt P78540).
T2 sequence (whole entry): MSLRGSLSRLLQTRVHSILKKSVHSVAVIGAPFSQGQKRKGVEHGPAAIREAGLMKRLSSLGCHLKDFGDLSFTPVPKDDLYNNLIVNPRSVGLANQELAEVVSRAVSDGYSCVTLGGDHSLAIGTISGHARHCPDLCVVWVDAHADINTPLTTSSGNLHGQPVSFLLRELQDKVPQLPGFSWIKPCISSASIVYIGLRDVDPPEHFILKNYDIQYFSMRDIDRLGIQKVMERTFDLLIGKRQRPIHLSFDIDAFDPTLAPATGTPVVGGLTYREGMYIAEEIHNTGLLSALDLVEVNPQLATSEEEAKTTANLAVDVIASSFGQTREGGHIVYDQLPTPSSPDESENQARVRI
Kind of assay: in vitro enzyme assay to detect the production of urea directly proportional to the activity of Arginase II. Further: in the data most compounds retested in dose-response had high values. In kind it is functional. The note with it: 33.3 µM.

Assay [6] addresses T3, Proteasome subunit beta (Trypanosoma cruzi) (UniProt O96673).
T3 sequence (whole entry): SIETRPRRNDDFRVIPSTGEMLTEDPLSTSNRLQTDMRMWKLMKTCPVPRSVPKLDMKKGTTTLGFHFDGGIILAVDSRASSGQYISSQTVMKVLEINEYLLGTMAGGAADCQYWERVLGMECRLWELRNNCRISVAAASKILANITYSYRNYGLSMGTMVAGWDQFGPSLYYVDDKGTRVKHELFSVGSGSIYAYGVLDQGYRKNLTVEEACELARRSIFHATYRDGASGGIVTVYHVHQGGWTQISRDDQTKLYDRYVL
Put plainly: Trypanosoma cruzi proteasome chymotrypsin-like activity (TcProtChymo) assay. Further: in the data most compounds retested in dose-response had high values. In kind it is functional. The note with it: 9.37 µM.

Another assay is filed under the species Homo sapiens. Kind of assay: To identify inhibition of the IFN signalling (Jak-Stat) pathway via expression of an eGFP reporter gene under the control of an IFN-stimulated response element (ISRE) containing MxA promoter. The class given is functional. Particulars: 30 µM. (A reporter such as luciferase makes a cellular process visible.)
Assay [7] has as its target T4, Tyrosyl-tRNA synthetase, putative (Trypanosoma cruzi (strain CL Brener)) (UniProt Q4DSP6).
T4 sequence (whole entry): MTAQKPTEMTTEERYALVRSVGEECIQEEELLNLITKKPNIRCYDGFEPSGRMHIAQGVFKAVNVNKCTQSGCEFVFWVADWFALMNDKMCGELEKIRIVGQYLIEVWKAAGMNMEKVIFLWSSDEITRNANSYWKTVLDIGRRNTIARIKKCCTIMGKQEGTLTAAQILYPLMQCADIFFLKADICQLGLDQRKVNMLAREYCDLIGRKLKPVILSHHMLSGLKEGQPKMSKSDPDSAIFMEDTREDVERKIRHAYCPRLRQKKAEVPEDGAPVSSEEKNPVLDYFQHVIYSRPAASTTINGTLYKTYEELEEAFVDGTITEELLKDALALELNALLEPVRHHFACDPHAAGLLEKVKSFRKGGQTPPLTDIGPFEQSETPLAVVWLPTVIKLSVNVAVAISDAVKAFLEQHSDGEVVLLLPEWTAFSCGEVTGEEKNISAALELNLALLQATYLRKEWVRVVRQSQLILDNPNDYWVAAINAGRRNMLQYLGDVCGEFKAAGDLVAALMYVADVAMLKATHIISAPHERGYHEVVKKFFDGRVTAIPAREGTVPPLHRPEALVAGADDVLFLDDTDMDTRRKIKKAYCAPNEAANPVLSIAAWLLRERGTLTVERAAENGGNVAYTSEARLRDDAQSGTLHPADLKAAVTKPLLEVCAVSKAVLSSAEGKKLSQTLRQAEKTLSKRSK
Put plainly: Trypanosoma cruzi tyrosyl tRNA synthetase (TcYRS) _High Tyrosine SOP. Further: in the data most compounds retested in dose-response had high values. In kind it is functional. The note with it: 30 µM.

The target in assay [8] is T4, Tyrosyl-tRNA synthetase, putative (Trypanosoma cruzi (strain CL Brener)). Put plainly: Trypanosoma cruzi tyrosyl tRNA synthetase (TcYRS) SOP. The class given is functional. The note with it: 30 µM.
Assay [9] deals with Chromo domain-containing protein 1 (Saccharomyces cerevisiae (strain ATCC 204508 / S288c) (Baker's yeast)) (UniProt P32657). Kind of assay: ScCHD-1 Enzyme Inhibition Assay. Further: in the data most compounds retested in dose-response had high values. The note with it: 30 µM. In kind it is functional.

For some of these results: Results with a measured potency or affinity are listed apart.

Chain of Sialic acid-binding Ig-like lectin 9 (Homo sapiens) (Q9Y336 whole entry): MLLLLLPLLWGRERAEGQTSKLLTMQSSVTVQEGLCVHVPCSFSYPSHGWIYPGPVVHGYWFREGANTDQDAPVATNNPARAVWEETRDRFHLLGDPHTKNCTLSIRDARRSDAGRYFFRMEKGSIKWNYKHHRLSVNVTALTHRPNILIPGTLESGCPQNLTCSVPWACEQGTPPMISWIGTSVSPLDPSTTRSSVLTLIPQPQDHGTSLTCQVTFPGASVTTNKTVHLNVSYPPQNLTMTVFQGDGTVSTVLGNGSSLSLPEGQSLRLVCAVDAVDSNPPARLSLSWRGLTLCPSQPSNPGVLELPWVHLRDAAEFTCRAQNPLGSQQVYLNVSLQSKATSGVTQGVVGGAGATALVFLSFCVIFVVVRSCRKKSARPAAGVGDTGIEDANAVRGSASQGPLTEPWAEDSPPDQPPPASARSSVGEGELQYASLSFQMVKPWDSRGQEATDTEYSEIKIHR
Chain of Chromo domain-containing protein 1 (Saccharomyces cerevisiae (strain ATCC 204508 / S288c) (Baker's yeast)) (P32657 whole entry, the tested form may be a part): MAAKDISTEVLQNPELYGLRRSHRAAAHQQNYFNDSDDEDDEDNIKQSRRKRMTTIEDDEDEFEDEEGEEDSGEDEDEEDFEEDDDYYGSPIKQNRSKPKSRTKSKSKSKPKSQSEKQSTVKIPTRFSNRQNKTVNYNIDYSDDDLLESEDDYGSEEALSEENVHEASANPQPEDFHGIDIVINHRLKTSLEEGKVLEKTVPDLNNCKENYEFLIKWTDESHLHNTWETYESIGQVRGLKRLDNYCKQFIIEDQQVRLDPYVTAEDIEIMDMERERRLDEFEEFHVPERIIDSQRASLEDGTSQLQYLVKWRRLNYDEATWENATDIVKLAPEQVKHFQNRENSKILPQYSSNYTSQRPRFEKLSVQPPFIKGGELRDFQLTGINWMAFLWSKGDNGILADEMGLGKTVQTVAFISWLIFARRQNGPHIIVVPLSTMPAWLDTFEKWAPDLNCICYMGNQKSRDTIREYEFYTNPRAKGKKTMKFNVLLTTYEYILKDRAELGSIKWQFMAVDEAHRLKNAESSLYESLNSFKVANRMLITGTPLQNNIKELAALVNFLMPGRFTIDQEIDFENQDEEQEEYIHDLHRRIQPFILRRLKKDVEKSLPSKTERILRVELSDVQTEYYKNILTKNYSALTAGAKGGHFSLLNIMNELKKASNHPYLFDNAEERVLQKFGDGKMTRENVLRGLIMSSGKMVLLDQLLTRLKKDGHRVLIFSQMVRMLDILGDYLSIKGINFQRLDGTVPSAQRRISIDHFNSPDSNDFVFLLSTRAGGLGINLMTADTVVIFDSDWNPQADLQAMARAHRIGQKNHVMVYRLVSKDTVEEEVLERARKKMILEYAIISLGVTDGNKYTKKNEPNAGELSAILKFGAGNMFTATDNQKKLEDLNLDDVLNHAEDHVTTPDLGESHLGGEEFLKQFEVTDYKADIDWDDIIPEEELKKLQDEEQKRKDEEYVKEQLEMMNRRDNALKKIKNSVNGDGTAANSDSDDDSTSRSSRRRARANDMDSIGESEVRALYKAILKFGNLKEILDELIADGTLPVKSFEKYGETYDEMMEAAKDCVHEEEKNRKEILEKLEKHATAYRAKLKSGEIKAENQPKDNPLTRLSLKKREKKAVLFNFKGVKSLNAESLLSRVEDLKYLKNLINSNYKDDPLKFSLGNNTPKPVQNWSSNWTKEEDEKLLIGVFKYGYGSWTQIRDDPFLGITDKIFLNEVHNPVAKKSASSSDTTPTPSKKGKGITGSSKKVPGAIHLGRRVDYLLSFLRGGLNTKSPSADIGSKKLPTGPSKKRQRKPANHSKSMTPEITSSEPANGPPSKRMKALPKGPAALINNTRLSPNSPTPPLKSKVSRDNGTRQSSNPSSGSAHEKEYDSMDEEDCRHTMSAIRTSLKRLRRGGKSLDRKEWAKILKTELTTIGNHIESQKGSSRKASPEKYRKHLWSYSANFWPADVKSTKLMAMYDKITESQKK
Chain of Protein translocase subunit SecA (Escherichia coli (strain K12)) (P10408 whole entry): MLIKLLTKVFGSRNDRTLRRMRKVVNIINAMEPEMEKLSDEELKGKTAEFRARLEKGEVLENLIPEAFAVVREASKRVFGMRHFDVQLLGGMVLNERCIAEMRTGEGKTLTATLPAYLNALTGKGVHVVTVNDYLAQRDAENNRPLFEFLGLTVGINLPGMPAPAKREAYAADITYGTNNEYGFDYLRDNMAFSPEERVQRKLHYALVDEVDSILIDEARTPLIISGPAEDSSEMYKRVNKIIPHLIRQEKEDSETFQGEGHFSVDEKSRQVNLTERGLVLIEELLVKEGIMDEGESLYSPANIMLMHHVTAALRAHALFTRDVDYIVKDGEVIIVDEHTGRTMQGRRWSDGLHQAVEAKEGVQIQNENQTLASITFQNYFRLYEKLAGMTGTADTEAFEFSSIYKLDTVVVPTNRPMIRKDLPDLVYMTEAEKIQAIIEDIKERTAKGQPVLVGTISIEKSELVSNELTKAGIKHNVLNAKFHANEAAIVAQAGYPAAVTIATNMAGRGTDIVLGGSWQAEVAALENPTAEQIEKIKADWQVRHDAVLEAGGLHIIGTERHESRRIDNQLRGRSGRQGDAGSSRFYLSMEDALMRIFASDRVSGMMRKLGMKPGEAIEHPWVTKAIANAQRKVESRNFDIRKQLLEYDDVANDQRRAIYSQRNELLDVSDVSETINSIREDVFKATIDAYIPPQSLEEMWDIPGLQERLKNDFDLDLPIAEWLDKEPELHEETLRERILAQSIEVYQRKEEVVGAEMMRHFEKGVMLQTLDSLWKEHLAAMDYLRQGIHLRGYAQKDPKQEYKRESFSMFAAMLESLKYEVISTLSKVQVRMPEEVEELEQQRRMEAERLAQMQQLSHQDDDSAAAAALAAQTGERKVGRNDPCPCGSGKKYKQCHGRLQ

As for `Cc1cc(C)n(CC2CCCN2C(=O)c2ccc(C(N)=O)cn2)n1` (stereo unspecified), the Percent Effect in [1] is -6.82%; in assay [2], 16.5%; in [3], 1.06%; in assay [4], -0.198%; in the assay on Trypanosoma cruzi, 2.56%; in assay [5], 1.5%. The Percent Effect in assay [6] was 7.38%; in the assay listed under Homo sapiens it was 7.83%; in assay [7], -3.12%; in assay [8] it was 17.7%; in [9], -27.9%.
For `CCC(NC(=O)C1CCN(S(=O)(=O)N(C)C)CC1)c1ccc(C)c(C)c1` (stereo unspecified), the Percent Effect in [1] was 0.26%; in [2], 0%; in assay [3] it was 0.886%; in [4] it was 1.28%; with Trypanosoma cruzi it was -2.46%; in assay [5] it was 19.3%. In addition, the Percent Effect is 8.82% in assay [6]; -10.2% in the assay filed under Homo sapiens; -2.15% in assay [7]; 1.24% in assay [8]; -0.385% in assay [9].
As for `CCN1CCN(C2CCN(Cc3c(C)noc3C)CC2)C1=O`, the Percent Effect was -8.32% in assay [1]; 15.2% in assay [2]; -5.02% in assay [3]; 13.7% in [4]; 4.44% in the assay with Trypanosoma cruzi; -0.38% in [5]. Further, the Percent Effect was 6.8% in assay [6]; 3.4% in the assay filed under Homo sapiens; 6.4% in [7]; 16.5% in assay [8]; -7.48% in assay [9].
Take `Cc1nc2c(c(C)c1CC(=O)Nc1cccc(C#N)c1)c(=O)[nH]n2C`: the Percent Effect in assay [1] was -5.36%; in assay [2] it was 7.79%; in [3], 0.36%; in [4] it was -4.8%; with Trypanosoma cruzi it was -4.8%; in assay [5] it was -1.9%. The Percent Effect in [6] was 10.8%; in the assay filed under Homo sapiens it was 16.6%; in [7] it was 2.86%; in assay [8], 2.35%; in assay [9] it was -19.9%.
`CCSCC(C)NCc1nncn1C1CCCCC1` (stereo unspecified): the Percent Effect in assay [1] was -0.842%; in [2] it was 6.94%; in [3], -1.51%; in [4], -1.31%; in the assay with Trypanosoma cruzi, 2.23%; in [5] it was 0.883%. The Percent Effect in [6] was 16%; in the assay filed under Homo sapiens, -2.28%; in assay [7], 11.6%; in [8] it was 20.5%; in assay [9] it was -4.13%.
Regarding `Cn1c(C(F)(F)F)nn(CCNC(=O)CSCc2ccccc2)c1=O`, the Percent Effect is -3.49% in assay [1]; 8.22% in assay [2]; 2.99% in assay [3]; 4.38% in assay [4]; 4.7% with Trypanosoma cruzi; 5% in assay [5]. Also, the Percent Effect was 4.79% in assay [6]; 14.2% in the assay listed under Homo sapiens; 4.3% in assay [7]; 15% in [8]; -4.6% in assay [9].
As to `CN(CCNC(=O)N1CCN(Cc2ccon2)CC1)c1ccccc1`, the Percent Effect was -4.87% in [1]; 5.33% in assay [2]; -2.4% in [3]; 0.269% in assay [4]; -5.75% in the assay on Trypanosoma cruzi; 2.6% in [5]. For the same compound, the Percent Effect was 12.2% in assay [6]; -1.26% in the assay filed under Homo sapiens; 3.83% in assay [7]; 3.7% in assay [8]; -4.99% in [9].
For `CCCc1n[nH]c(C2CN(C(=O)CCCn3cccn3)CCO2)n1` (stereo unspecified), the Percent Effect in assay [1] was -4.8%; in assay [2] it was -4.17%; in [3], -0.0148%; in assay [4], -2.33%; with Trypanosoma cruzi, -2.82%; in assay [5], -0.883%. Moreover, the Percent Effect was 7.89% in assay [6]; -2.8% in the assay listed under Homo sapiens; -1.05% in assay [7]; -2.56% in assay [8]; 5.04% in assay [9].
In the case of `Cn1cccc1C(=O)N1CCc2ncc(Cn3cccn3)n2CC1`, the Percent Effect in assay [1] was -5.21%; in assay [2], 10.7%; in [3], -0.846%; in assay [4], -1.04%; in the assay with Trypanosoma cruzi, 2.32%; in [5] it was -43.2%. Besides, the Percent Effect in assay [6] was 0.513%; in the assay filed under Homo sapiens, -2.01%; in [7], 2.08%; in [8] it was 2.5%; in [9], -3.31%.
For the compound `CCc1ccc(C(=O)N2CCCC(c3noc(CC)n3)C2)o1` (stereo unspecified), the Percent Effect in [1] is -0.983%; in assay [2], 2.6%; in assay [3], 7.44%; in [4], 4.61%; in the assay with Trypanosoma cruzi, 3.04%; in assay [5] it was 0.21%. Further, the Percent Effect was 4.12% in assay [6]; 3.88% in the assay listed under Homo sapiens; 0.952% in assay [7]; 7.06% in assay [8]; -10.5% in [9].
For `Cc1cc2nc(SCC(=O)N3CCCC3)n(C(C)C)c(=O)c2[nH]1`, the Percent Effect in assay [1] is -2.21%; in assay [2], 21.1%; in [3], -3.68%; in assay [4] it was -13.3%; with Trypanosoma cruzi, 2.63%; in assay [5], -1.18%. The Percent Effect is 19.5% in [6]; 17.9% in the assay listed under Homo sapiens; 1.06% in assay [7]; 10.4% in assay [8]; -6.22% in assay [9].

(Values after ChEMBL document CHEMBL3988442, “University of Dundee, Small-Polar-MMV Screening Library” (2021).)
